Measurements: the supplement of paper PMC10981050
“And” between values parts separate entries of the source, which are not always exact repeats. Identical values can stand only once. Counter-ions that a name gives are not always drawn.

How the values were obtained:
Experiment in all cases: cell viability relative to vehicle control; higher = less cytotoxic
Details in all cases: 10 µM
K562 = system: K562
In short: (§1)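 Screening covered the Selleck bioactive, kinase and epigenetic probe libraries, less identity-inconsistent compounds, on CRISPR-edited mutant clones and isogenic wild-type clones of four leukaemia lines. Cells, at 2000 per well in 50 µL medium, received a single 10 µM acoustically dispensed dose. After 48 h the supernatant was removed and CellTiter-Glo luminescence was read. Viability was analysed in Genedata Screener as percent of the on-plate vehicle control.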

MARIMO = system: MARIMO
In short: as §1

MOLM14 = system: MOLM14
In short: as §1

OCI-AML2 = system: OCI-AML2
In short: as §1

| SMILES | cell viability (K562; SRSF2 genotype: SRSF2 P95H/wt) | cell viability (K562; SRSF2 genotype: SRSF2 wt/wt) [%] | cell viability (MARIMO; SRSF2 genotype: SRSF2 P95H/wt) [%] | cell viability (MARIMO; SRSF2 genotype: SRSF2 wt/wt) [%] | cell viability (MOLM14; SRSF2 genotype: SRSF2 P95H/wt) [%] | cell viability (MOLM14; SRSF2 genotype: SRSF2 wt/wt) [%] | cell viability (OCI-AML2; SRSF2 genotype: P95H/wt) [%] | cell viability (OCI-AML2; SRSF2 genotype: wt/wt) [%] |
| --- | --- | --- | --- | --- | --- | --- | --- | --- |
| CC(=O)c1cc([N+](=O)[O-])c(Sc2ccc(F)cc2F)s1 | 69% and 79.6% | 71 | 57.1 | 54.2 | 13.7 | 12.3 | 76.6 | 35.3 |
| CC(C)=CCOc1ccc(/C=C/C(=O)c2ccc(OCC=C(C)C)cc2OCC(=O)O)cc1 [Sofalcone] | 100% and 101% | 107 | 105 | 101 | 84.9 | 94.5 | 106 | 118 |
| COc1cc2ncnc(Oc3ccc(CC(=O)Nc4cnn(C(C)C)c4)cc3)c2cc1OC | 74.8% and 98.4% | 72.4 | 113 | 107 | 16.1 | 14.1 | 36.1 | 42.4 |
| C[C@@H](NCCCc1cccc(C(F)(F)F)c1)c1cccc2ccccc12 [AMG-073 HCl (Cinacalcet hydrochloride)] | 21.9% and 38.4% | 19.4 | 57.1 | 50.4 | 27 | 24.2 | 1.48 | 10.2 |
| COC(=O)CNC(=O)C(=O)OC | 93% and 96.6% | 96.3 | 89.1 | 90.8 | 92.6 | 94.5 | 56.9 | 64.9 |
| COc1cc(-c2coc3cc4c(c(OC)c3c2=O)OCO4)cc(OC)c1OC [Irisflorentin] | 93.9% and 96.7% | 93.6 | 89.8 | 96.8 | 96.8 | 97.9 | 81.6 | 90.9 |
| O=C(O)/C=C/c1ccc(O)cc1 [p-Coumaric Acid] | 101% and 108% | 110 | 108 | 110 | 107 | 107 | 109 | 103 |
| OCCOCCN1CCN(C(c2ccccc2)c2ccc(Cl)cc2)CC1 (centres undefined) [Hydroxyzine pamoate] | 88.7% and 98% | 100 | 79.8 | 91.8 | 79.9 | 96.4 | 87.9 | 94.6 |
| COc1ccc(C(=O)C(=O)c2ccc(OC)cc2)cc1 | 104% and 97.9% | 104 | 95.5 | 105 | 100 | 106 | 94.5 | 90.8 |
| O=C(c1ccc(F)c(F)c1Nc1ccc(I)cc1F)N1CC(O)([C@@H]2CCCCN2)C1 [Cobimetinib (GDC-0973, RG7420)] | 22.4% and 35.4% | 35.5 | 27.5 | 28.6 | 29.6 | 21.1 | 18.2 | 26.1 |
| CN(C)C/C=C/C(=O)Nc1cc2c(Nc3ccc(F)c(Cl)c3)ncnc2cc1O[C@H]1CCOC1 [Afatinib (BIBW2992)] | 8.97% and 5.94% | 6.24 | 1.96 | 1.37 | 0.03 | 0.04 | 0.06 | 0.13 |
| C/C=C(\C)C(=O)OC1c2c(ccc3ccc(=O)oc23)OC(C)(C)C1OC(=O)/C(C)=C/C (centres undefined) [Paeruptorin B] | 92.7% and 97.1% | 89.7 | 86.9 | 96.3 | 89.7 | 92.3 | 93.8 | 103 |
| CN(C(Cc1ccc(OS(=O)(=O)c2cccc3cnccc23)cc1)C(=O)N1CCN(c2ccccc2)CC1)S(=O)(=O)c1cccc2cnccc12 (centres undefined) | 80.8% and 87.8% | 83.5 | 74.4 | 72.7 | 79.8 | 74.6 | 75.7 | 76.4 |
| C[C@H]1COC2(CCN(c3nc(=O)c4cc(C(F)(F)F)cc([N+](=O)[O-])c4s3)CC2)O1 (racemic) [BTZ043 racemate] | 88.3% and 84.3% | 84.1 | 82.4 | 86.7 | 87 | 85.3 | 91.7 | 86.9 |
| CC(=O)NC(CC(C)C)C(=O)O (centres undefined) [Acetylleucine] | 91.4% and 98.5% | 97 | 103 | 93.4 | 101 | 94.8 | 92.2 | 95.4 |
| Cc1ccc(Nc2nccc(N(C)c3ccc4c(C)n(C)nc4c3)n2)cc1S(N)(=O)=O [Pazopanib] | 84.1% and 94.1% | 85.8 | 96 | 104 | 69.4 | 83 | 73.8 | 71.2 |
| COc1cc(C(=O)N2CCC(N3CCN(C)CC3)CC2)ccc1Nc1ncc2c(n1)N(C)c1ccccc1C(=O)N2C | 49.8% and 57.1% | 61.2 | 26.9 | 31.8 | 16.3 | 20.6 | 10.9 | 21.2 |
| CCOc1cc(N)c(Cl)cc1C(=O)NCC1CN(Cc2ccc(F)cc2)CCO1 (centres undefined) [Mosapride citrate] | 82.7% and 81.9% | 80 | 74.1 | 89.5 | 103 | 93.2 | 81.5 | 82.3 |
| Nc1ccc(S(=O)(=O)Nc2nccs2)cc1 [Sulfathiazole] | 104% and 98.6% | 95.4 | 95.8 | 107 | 103 | 102 | 96 | 105 |

| SMILES | cell viability (K562; SRSF2 genotype: SRSF2 P95H/wt) | cell viability (K562; SRSF2 genotype: SRSF2 wt/wt) [%] | cell viability (MARIMO; SRSF2 genotype: SRSF2 P95H/wt) [%] | cell viability (MARIMO; SRSF2 genotype: SRSF2 wt/wt) [%] | cell viability (MOLM14; SRSF2 genotype: SRSF2 P95H/wt) [%] | cell viability (MOLM14; SRSF2 genotype: SRSF2 wt/wt) [%] | cell viability (OCI-AML2; SRSF2 genotype: P95H/wt) [%] | cell viability (OCI-AML2; SRSF2 genotype: wt/wt) [%] |
| --- | --- | --- | --- | --- | --- | --- | --- | --- |
| Nc1cc(F)ccc1NC(=O)/C=C/c1cnn(C/C=C/c2ccccc2)c1 | 89.5% and 93.8% | 83.6 | 77.8 | 100 | 90.5 | 94.2 | 104 | 87.4 |
| COc1ccc(C[C@@H]2c3cc(OC)c(OC)cc3CC[N@+]2(C)CCC(=O)OCCCCCOC(=O)CC[N@@+]2(C)CCc3cc(OC)c(OC)cc3[C@H]2Cc2ccc(OC)c(OC)c2)cc1OC [Cisatracurium besylate (Nimbex)] | 93.3% and 95.8% | 92.4 | 79 | 94 | 70.7 | 93 | 99.5 | 111 |
| C=C1C[C@@]23CC[C@H]4[C@@](C)(CCC[C@@]4(C)C(=O)O[C@@H]4O[C@H](CO)[C@@H](O)[C@H](O)[C@H]4O)[C@@H]2CC[C@]1(O[C@@H]1O[C@H](CO)[C@@H](O)[C@H](O[C@@H]2O[C@H](CO)[C@@H](O)[C@H](O)[C@H]2O)[C@H]1O[C@@H]1O[C@H](CO)[C@@H](O)[C@H](O)[C@H]1O)C3 [Rebaudioside A] | 95.1% and 100% | 102 | 98.8 | 106 | 105 | 102 | 104 | 105 |
| CCN(CCCc1ccccc1)CCCc1ccccc1 [Alverine Citrate] | 75.1% and 81.5% | 80.6 | 69.5 | 83.8 | 80.3 | 87.4 | 87.6 | 86.5 |
| CC1CNc2c(cccc2S(=O)(=O)N[C@@H](CCCNC(=N)N)C(=O)N2CC[C@@H](C)C[C@@H]2C(=O)O)C1 (some centres undefined) [Argatroban] | 107% and 105% | 94 | 100 | 108 | 103 | 101 | 91.7 | 107 |
| Cc1ncc([N+](=O)[O-])n1C [Dimetridazole] | 106% and 99.5% | 105 | 109 | 106 | 99.1 | 103 | 105 | 109 |
| O=c1ncn2nc(Sc3ccc(F)cc3F)ccc2c1-c1c(Cl)cccc1Cl | 84.8% and 86.8% | 83.6 | 77.9 | 84 | 82.1 | 92.9 | 64.1 | 68.6 |
| Cc1ccc(-n2sc(=O)n(Cc3ccc(F)cc3)c2=O)cc1 | 78.6% and 73.5% | 78 | 67.2 | 72.6 | 47.6 | 61.8 | 50.6 | 50.9 |
| O=C(O)C=CCCCCCCCO [Royal jelly acid] | 103% and 104% | 102 | 104 | 105 | 98.5 | 102 | 110 | 112 |
| Cc1cc(-c2nc(-c3ccc(OC(F)(F)F)cc3)no2)nn1Cc1ccnc(N2CCN(C3CC3)CC2)c1 | 61.8% and 46.9% | 54.1 | 63 | 53.7 | 63.5 | 51.8 | 52.2 | 46.9 |
| C=CC(=O)N1CCN(C(=O)CNc2cc(I)c(Cl)cc2O)CC1 [K-Ras(G12C) inhibitor 12] | 78.9% and 84.7% | 75.2 | 79.8 | 83.6 | 62.9 | 81.2 | 93.3 | 88.1 |
| COc1cc(-c2oc3cc(O)cc(O)c3c(=O)c2O[C@@H]2O[C@H](CO[C@@H]3O[C@@H](C)[C@H](O)[C@@H](O)[C@H]3O)[C@@H](O)[C@H](O)[C@H]2O)ccc1O [Narcissoside] | 108% and 102% | 106 | 102 | 103 | 107 | 105 | 103 | 109 |
| C=C1CCN([C@H](C)[C@](O)(Cn2cncn2)c2ccc(F)cc2F)CC1 [Efinaconazole] | 86.9% and 94% | 96.9 | 76.3 | 88.3 | 85.8 | 95.8 | 82.2 | 83.5 |
| CN(C)CCC(c1ccc(Cl)cc1)c1ccccn1 (centres undefined) [Chlorpheniramine Maleate] | 100% and 106% | 98.2 | 91.4 | 105 | 94.7 | 101 | 99.4 | 99.1 |
| CC(=O)N1CCN(CCOc2ccc(C3CCN(C4=Nn5c(nnc5C(F)(F)F)CC4)CC3)cc2)CC1 | 68.5% and 73% | 71.5 | 60.6 | 57.4 | 53.5 | 53.2 | 49.8 | 59.7 |
| CC(C)(C)S(=O)(=O)c1ccc2nccc(Nc3n[nH]c4ccc(F)cc34)c2c1 | 91.4% and 95.8% | 98.8 | 92.8 | 99.5 | 88 | 95.6 | 88.9 | 86.2 |
| Oc1ccc(/C=C/c2cc(O)cc(O)c2)cc1 [Resveratrol] | 83.1% and 92.7% | 91.6 | 70.1 | 79.6 | 73.4 | 80 | 67.2 | 72.8 |
| Clc1ccc(C(Cn2ccnc2)OCc2c(Cl)cccc2Cl)c(Cl)c1 (centres undefined) [Isoconazole nitrate (Travogen)] | 73.3% and 76.4% | 68.3 | 70.2 | 73.2 | 77.6 | 79.6 | 75.9 | 69.7 |
| CN(C)Cc1ccc(-c2nc3cccc4c3n2CCNC4=O)cc1 | 108% and 106% | 110 | 76.7 | 78.9 | 65.5 | 34.3 | 55.2 | 67.9 |
